Shown are actives, neighbours in structure and some others; about 12% of the full set was active somewhere.
Pf growth 96h – P. falciparum growth inhibition at 96 hours | P. falciparum luciferase reporter growth, 96 h | Potency, µM (series often up to 28.7 µM), inactives show at the top dose activity change, negative = inhibition, hits mostly inhibitors | 320,000 compounds, 6.9% hits | AID 504834; also: % is scaled to controls: 0 for no effect and ±100 for the full control effect
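Two parasite generations (96 h, 37 C, 5% CO2) of compound exposure in infected erythrocytes (0.05% parasitemia, 2% hematocrit). Luciferase-reporter P. falciparum; decreased luminescence indicates inhibited growth, aimed at apicoplast-acting delayed death.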
Pf growth 48h – inhibits P. falciparum growth in the first generation, 48 h; P. falciparum luciferase growth in erythrocytes, 48 h; Potency, µM (top dose mostly 28.7 µM), for inactives: top-dose activity change, negative = inhibition, hits mostly inhibitors; 310,000 compounds, 5.9% hits; also: % is scaled to controls: 0 for no effect and ±100 for the full control effect
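Luciferase-expressing parasites in RBCs, 2% Hct / 0.1% parasitemia final; RPMI 1640 + 0.5% Albumax; 37 C, 5% CO2, one generation; luminescence read-out, lower signal = inhibition.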
SARS PLpro yeast – inhibitors of SARS-CoV papain-like protease in yeast; S. cerevisiae expressing SARS-CoV PLpro, growth rescue; Potency, µM (series often up to 32.9 µM), for inactives: at the highest dose activity, positive = growth rescue, most hits filed as activators; 330,000 compounds, 0.19% hits; calls by dose curve; also: 0% is about no effect; nearly all actives have a fitted effect of over 55% in size
Sm TGR block – S. mansoni TGR enzyme inhibition. Q962Y6. purified TGR, DTNB reduction, TNB absorbance 405 nm. Potency, µM (titrated, usually from 114 µM), for inactives: top-dose activity change, negative = inhibition, usual class: inhibitors. 360,000 compounds, 3% hits; also: % is scaled to controls: 0 for no effect and ±100 for the full control effect; nearly all actives have a fitted effect of over 60% in size
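First, TGR (20 nM dispensed) and NADPH were mixed with compound. Second, a 15 min room-temperature incubation followed. Third, further NADPH and then DTNB were added to start the reaction. Finally, TNB absorbance was monitored kinetically.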
Starred values were filed as active, the others as inactive; ? = inconclusive; · = not tested or not shown. Unless noted, calls follow the shape of the dose curve; as a rule, active = well fitted curve in the direction sought with a large enough effect; inconclusive = small, poorly fitted or top-dose-only effect, or another doubt; inactive = no such curve, though single readings can be large; an effect the other way counts as inactive or inconclusive. Potency is read from the fitted curve at half-maximal effect.

SMILES	Pf growth 96h	Pf growth 48h	SARS PLpro yeast	Sm TGR block
COc1cc2cc(CNc3ccc(C)cc3)c(=O)n(CC(=O)Nc3ccc(C(C)C)cc3)c2cc1OC	·	·	·	-29%
Cc1nc([N+](=O)[O-])cn1CC(=O)c1ccc(F)cc1	25%	0%	1%	5%
CCCCN(C(=O)c1c(-c2ccccc2)noc1C)c1c(N)n(CCC)c(=O)[nH]c1=O	·	·	-3%	·
N#Cc1ccc(OCC(=O)N2CCCC2=O)cc1	6%	?	0%	2%
CCCN(CC(=O)Nc1ccccc1OC)C(=O)c1ccc2c(c1)NC(=O)C(C)S2 (stereo unspecified)	?	10µM*	1%	-6%
COc1cccc(C(=O)Nc2ccc(S(=O)(=O)N3CCCCC3)cc2)c1OC	5.2µM*	12µM*	-3%	2%
COc1cc(CC(=O)O)c(C(C)=O)cc1OC	3.7µM*	7%	1%	-27%
CCN1C(=O)C2(C(C(=O)c3ccc(C)o3)=C(O)C(=O)N2CCCN(C)C)c2ccccc21 (stereo unspecified)	4%	-3%	0%	32µM*
CCOC(=O)C(=O)NCC(c1ccco1)S(=O)(=O)c1cccs1 (stereo unspecified)	-1%	10%	-1%	2.5µM*
O=C(O)c1ccc(-c2nc(-c3ccc(Cl)c(Cl)c3)cs2)cc1	0%	40%	1%	?
Cn1c2ccccc2c(=O)c2cc(C#CC3=CCCCC3)ccc21	?	?	-12%	2.2µM*
CCOc1cccc(CN2CCC(n3nccc3NC(=O)C3CCCC3)CC2)c1	54%	-18%	2%	1%
COC(=O)c1ccccc1NC(=O)CSc1nc(N)cc(N)n1	?	·	6%	-2%
O=C(O)c1cc(/C=C/C(=O)c2cc(F)ccc2O)c2c(c1)COCO2	6%	22%	0%	28µM*
CCc1cc(=O)oc2cc(C)cc(OC(C)C(=O)NCC(O)c3ccccc3)c12 (stereo unspecified)	?	?	1%	2%
CC(C)C(OC(=O)c1cccs1)C(=O)NCc1ccco1 (stereo unspecified)	-8%	-11%	1%	35µM*
Cc1ccc(N2CC(C)Cn3c2nc2c3c(=O)n(CC(=O)OCc3ccccc3)c(=O)n2C)cc1C (stereo unspecified)	10µM*	?	2%	-10%
O=C(NCC1CCCO1)/C(=C\c1cccc([N+](=O)[O-])c1)NC(=O)c1ccccc1 (stereo unspecified)	22%	31%	2%	-2%
CCCCn1c(=O)cc(O)c2ccccc21	-17%	-7%	-4%	5%
Cc1cccc(NC(=O)CSc2nnc(-c3ccco3)c(-c3ccco3)n2)c1	1%	3%	-1%	3.5µM*
COc1ccc(Cl)cc1NC(=O)CSc1nnc(C)n2c1cc1occc12	·	·	·	-2%
Cc1cc(-c2cc(-c3ccc(Cl)cc3)nc(N)c2C#N)co1	·	?	-18%	3.2µM*
Cc1cccc(OCC(=O)NCc2cc(C)nc3ccccc23)c1	9.3µM*	-13%	0%	-20%
Cn1c(=O)c2c(nc(NC3CCCCC3)n2CC(O)COc2ccccc2)n(C)c1=O (stereo unspecified)	14%	10µM*	2%	-27%
C[C@@]12CCC=C[C@H]1[C@H](c1ccc3ccccc3c1/C=C/c1ccccc1)N(Cc1ccccc1)C2=O	?	?	1%	5%
SMILES	Pf growth 96h	Pf growth 48h	SARS PLpro yeast	Sm TGR block
COc1ccc(C(CNC(=O)C(Cc2ccccc2)NC(N)=O)N(C)C)cc1 (stereo unspecified)	-3%	·	-2%	-30%
CCOc1ccc(S(=O)(=O)N2CCC(C(=O)N3CCc4ccccc4C3)CC2)cc1	2.9µM*	?	-8%	-2%
Cc1cc(C(=O)C(=O)NC(C)C)c(C)n1-c1ccc([N+](=O)[O-])cc1	?	7.4µM*	3%	11%
COc1ccccc1OCC(=O)Nc1sc2c(c1C(=O)NCC1CCCO1)CCC2 (stereo unspecified)	10µM*	13µM*	-9%	-31%
COC(=O)Cc1ccc(O)c(N)c1	1.9µM*	?	1%	?
CCn1cc(C(=O)NCc2ccc3c(c2)OCO3)c(=O)c2cc(F)c(N3CCN(C(=O)c4ccco4)CC3)cc21	·	8.3µM*	28%	2%
COc1ccc(CCNC(=O)CSc2n[nH]c(-c3ccccc3Cl)n2)cc1OC	·	·	·	-1%
CC(C)(C)n1nnnc1CN(Cc1cccnc1)Cc1ccccc1Cl	·	15µM*	1%	-20%
CC1(c2nnc(-c3ccc(Cl)cc3)o2)CC(c2ccc([N+](=O)[O-])cc2)=NO1 (stereo unspecified)	27%	-18%	0%	-10%
COc1cccc(N2C(=O)C3NN=C(C(=O)CN4C(=O)c5ccccc5C4=O)C3C2=O)c1 (stereo unspecified)	18%	-7%	0%	2%
CCCCOc1ccccc1NC(=O)Cn1c(-c2cncs2)nc2ccccc21	·	·	·	-10%
Cc1ccc(-n2nc(C)c3c(C)cc(=O)n(CC(=O)Nc4cccc(C)c4C)c32)cc1	·	·	·	1%
O=C(OCc1cc(=O)n2nc(C3CCCCC3)sc2n1)c1ccc(F)cc1	·	·	·	-1%
COC(=O)c1c(NC(=O)C(C)(C)C)sc2c1C(C(=O)OC)CC2 (stereo unspecified)	?	?	19%	32µM*
Cc1nc(-c2ccc(C)c(N3CCN(C(=O)Nc4ccccc4C(F)(F)F)CC3)c2)no1	·	·	·	2%
Cn1nnnc1SCC(=O)NCCCc1ccccc1	?	2%	-2%	0%
CCn1ncc(CN2CCCC(C(=O)Nc3cccc(-c4cc5ccccc5[nH]4)c3)C2)c1C (stereo unspecified)	-9%	4.1µM*	2%	8%
CCOC(=O)c1ccccc1NC(=O)NC(C)c1c(-n2cccc2)sc(C)c1C (stereo unspecified)	·	·	·	-8%
Cc1c(Cl)cccc1-c1ccc(/C=N/n2cnnc2)o1	8.3µM*	·	-16%	-2%
CC(C)(C)OC(=O)N1CCC(c2c(C(=O)NCc3ccc4c(c3)OCO4)cnn2-c2ccccc2Cl)CC1	·	·	·	2%
Cc1cc(C)nc(NS(=O)(=O)c2ccc(NC(=O)C3(c4ccc([N+](=O)[O-])cc4)CCCC3)cc2)n1	9.3µM*	10%	20%	-3%
Cc1cccc(C(=O)Nc2cccc(NC(=O)c3ccccc3)c2)c1	?	51%	4%	-5%
CCCSc1ncc(Cl)c(C(=O)Nc2scc(-c3ccc(C)cc3)c2C(=O)OCC)n1	·	·	·	1%
CCc1cccc(NC(=O)c2cnc(SC)nc2-c2ccccc2)c1	·	·	·	0%
COc1ccc(OC)c(/C(O)=C/C(=O)C(=O)Nc2ccccc2OC)c1	15µM*	·	13%	4%
Cc1ccc(-n2c3c(c(=O)[nH]c2=O)C(NC(=O)C(C)(C)C)(C(F)(F)F)C(=O)N3)cc1 (stereo unspecified)	·	·	·	2%
CCNc1nc(NCC)n2c(SCC(=O)Nc3ccc(CC)cc3)nnc2n1	?	10µM*	-7%	0%
Cc1ccc(S(=O)(=O)Nc2ccccc2C(=O)Nc2nc(-c3ccc(F)cc3)cs2)cc1	?	13µM*	-92%	-8%
